From PubChem BioAssay (Tox21)
Activity calls are given as the source filed them. Calls come from the whole dose curve; as a rule, active = well fitted curve in the direction sought with a large enough effect in the repeat runs; inconclusive = weak or mixed curves; inactive = flat fitted curve, though single readings scatter.

assay: qHTS assay to test for compound auto fluorescence at 535 nm (green) in HepG2 cell free culture (AID 720686); conditions: Cell-free medium, green autofluorescence 485/535 nm; series mostly up to 91.3 µM
Text: U.S. Tox21 Program National Center for Advancing Translational Sciences [NCATS] NIH Chemical Genomics Center [NCGC] U.S. Environmental Protection Agency [EPA] National Institutes of Environmental Health Sciences [NIEHS] National Toxicology Program [NTP] U.S. Food and Drug Administration [FDA] Tox21 Assay Overview: Compound auto fluorescence often interferes with screening of the compound library against various biological targets and signaling pathways. Some of these compounds may have fluorophoric properties. Such properties may interfere with the assay outputs resulting in false positives and/or negatives. To decrease such complications and ensure the compound activities are relevant in terms of biological response, the Tox21 10K compound library was screened for auto fluorescence. From the fluorophores used as reporter signals in our screening assays, the auto fluorescence equivalencies of compounds against three fluorophores have been evaluated: Triamterene, Fluorescein and Rose Bengal sodium for blue, green and red fluorescence, respectively. The fluorescence intensities were measured using Excitation/Emission wavelengths at 405/460nm, 485/535nm and 540/590nm for blue, green and red labels, respectively. This assay includes the green fluorescence data.
Tox21 Assay Protocol Summary: 5 uL of culture medium (MEM containing 10% FBS) per well was dispensed into black wall/clear bottom 1536-well plates using a Multidrop Combi Dispenser (ThermoFisher Scientific, Waltham, MA). After 23 nL compound or DMSO vehicle was transferred into assay plate by a pintool work station (Kalypsys, San Diego, CA), fluorescence intensities in the assay plates were measured by an Envision (PerkinElmer, Shelton, CT) plate reader using three labels for measuring blue, green and red fluorescence at […] 460, 535 and 590nm respectively.

SMILES	outcome
CCOP(=S)(OCC)Oc1cc(Cl)c(Br)cc1Cl	inactive
O=[N+]([O-])c1ccc(F)c([N+](=O)[O-])c1	inactive
c1ccc(C2CC2)c(OCC2=NCCN2)c1	inactive
C=CCOC(C)=O	inactive
NS(=O)(=O)C(F)(F)C(F)(F)C(F)(F)C(F)(F)C(F)(F)C(F)(F)C(F)(F)C(F)(F)F	inactive
II	inactive
CN(N=O)c1ccc([N+](=O)[O-])cc1	inactive
CCN(C)N=O	inactive
CC(C)O.CC(C)O.OCCN(CCO)CCO.OCCN(CCO)CCO.[Ti]	inactive
CN1C(=O)NC(=O)C(C)(C2=CCCCC2)C1=O (stereo not given)	inactive
N#CCC#N	inactive
O=[N+]([O-])c1ccccc1CCl	inactive
CC(C)(C)C(O)C(Oc1ccc(Cl)cc1)n1cncn1 (stereo not given)	inactive
CN(C)c1ccc(N(C)C)cc1	inactive
CCCCCCCCOC(=O)c1ccc(C(=O)OCCCCCCCC)c(C(=O)OCCCCCCCC)c1	inactive
ClCC(Br)CBr (stereo not given)	inactive
O=C(O)COc1ccc(Cl)cc1	inactive
C=CC[C@]1(O)CC[C@H]2[C@@H]3CCC4=CC(=O)CCC4=C3C=C[C@@]21C	inactive
CCn1cc[n+](C)c1	inactive
CCOP(=S)(Oc1ccc([N+](=O)[O-])cc1)c1ccccc1 (stereo not given)	inactive

SMILES	outcome
NC(=O)CI	inactive
O=[N+]([O-])c1cc(C(F)(F)F)cc([N+](=O)[O-])c1Cl	inactive
O=C1c2ccccc2C(=O)C1C(=O)C(c1ccccc1)c1ccccc1	inactive
CCC(COC(=O)c1cc(OC)c(OC)c(OC)c1)(c1ccccc1)N(C)C (stereo not given)	inactive
Cc1ccc2ccccc2c1	inactive
OCCCBr	inactive
COC(N)=O	inactive
Nc1ccc(N=Nc2ccc(-c3ccc(N=Nc4c(S(=O)(=O)O)cc5cc(S(=O)(=O)O)c(N=Nc6ccccc6)c(O)c5c4N)cc3)cc2)c(N)c1	inactive
CCOC(=O)CBr	inactive
C[C@@H]1CC[C@H]2[C@@H](C)C(=O)O[C@@H]3O[C@@]4(C)CC[C@@H]1[C@]32OO4	inactive
c1cc2ccc3cccc4ccc(c1)c2c34	inactive
CCCCCCC#N	inactive
O=S(=O)(Cl)c1ccccc1	inactive
CCOC(=O)COc1cc(-c2nn(C)c(OC(F)F)c2Cl)c(F)cc1Cl	inactive
Clc1cccc2ccccc12	inactive
O=C(O)C1(c2ccc3c(c2)OC[C@H](Cc2ccc(-c4ccccc4)cc2)[C@H]3O)CCCC1	inactive
CCc1ccc(C(=O)NN(C(=O)c2cc(C)cc(C)c2)C(C)(C)C)cc1	inactive
ClP(Cl)(Cl)(Cl)Cl	inactive
CC(Cl)Cl	inactive
Brc1ccccc1	inactive
